Drawing on PubChem BioAssay AID624256 (NMMLSC, 2012), this text covers GFP+ MAC1+ double positive, outcome and normalized GFP-positive differentiation for 43 compounds.

The whole screen tested about 360,000 compounds, of which about 3,700 (1%) were called active. Inconclusive results (about 2%) are left out. This is one part of a sample in which actives are shown more often than they occur.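 Rule for the calls: active = normalized GFP-positive differentiation at or above the plate's own cutoff, the solvent-only control mean plus 3 SD; inconclusive = no clear call, values can overlap the other calls; inactive = the rest.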 Where a SMILES comes first, the peptide text is derived from it. The star is where a group is joined. OPac = O=C(CO*)c1ccccc1; Bz = O=C(c1ccccc1)*

The nature of the assay: induction of myeloid progenitor differentiation, primary screen, cell-based, flow cytometry, MLPCN library (AID 624256).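 For GFP+ MAC1+ double positive: cells exposed to compound for four days before flow analysis.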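 For normalized GFP-positive differentiation: cells exposed to compound for four days before flow analysis; 0% = DMSO wells and 100% = fulvestrant positive control at 5 µM.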 As to conditions: ER-HoxA9 myeloid progenitors, lysozyme-GFP differentiation, at 10 µM; GFP+ MAC1+ double positive: measured here: differentiation confirmed by MAC1 staining, stronger effect = higher value; normalized GFP-positive differentiation: stronger effect = higher value. (In general: A flow cytometer gives signals particle by particle.)
`O=C(NCC(O)c1nc2ccccc2[nH]1)c1ccc(Br)cc1` (stereo unspecified): the GFP+ MAC1+ double positive amounted to 0.9% and the call was inactive.
Consider `Cc1cc(C)n(C(=O)c2ccc(C)c(S(=O)(=O)N3CCOCC3)c2)n1`, for which the GFP+ MAC1+ double positive came out at 3.4% and the normalized GFP-positive differentiation is 11% (active).
With `COc1cccc(-c2nc3n(n2)C(c2ccccc2Cl)C(C(N)=O)=C(C)N3)c1` (stereo unspecified), the GFP+ MAC1+ double positive turned out to be 1.5% and the outcome was inactive.
The corresponding values for `Cc1cc(Br)cn2c(Cc3ccsc3)c(-c3ccc(C#N)cc3)nc12` are 2% and “inactive”.
Taken in the same sequence, the figures for `CC1CCCCC1NC(=O)COC(=O)Cc1ccc(Cl)cc1` (stereo unspecified) were 1.4% and “inactive”.
As for `CCOc1ccc(Cn2nnc(C(=O)Nc3ccc(OC)cc3OC)c2N)cc1`, the GFP+ MAC1+ double positive was found to be 12.5% and the normalized GFP-positive differentiation is 38% (active).
For `COC(=O)c1ccc2nc(C3CCCCC3)c(Cc3cccc(F)c3)n2c1`, the GFP+ MAC1+ double positive was found to be 0.7% and the compound was called inactive.
The corresponding values for `O=C(/C=C/c1ccccc1[N+](=O)[O-])OCC(=O)N1CCCC1` are 0.4% and “inactive”.
For the compound `CCCCNC(=O)C[C@@H]1C[C@@]2(C(=O)OC)CC(C)(C)CC=C2N(Cc2ccco2)C1=O`, the GFP+ MAC1+ double positive is 2.1% and the call was inactive.
Taken in the same sequence, the figures for `O=C(CNC(=O)c1ccccc1)NCC(=O)OCC(=O)c1ccccc1` (Bz-Gly-Gly-OPac) were 0.2% and “inactive”.
Taken in the same sequence, the figures for `Cc1noc(C)c1C(=O)N1CCC1(C)C(=O)NS(=O)(=O)c1ccc(C#N)cc1` (stereo unspecified) were 1.2% and “inactive”.
Taken in the same sequence, the figures for `CCOc1ccc(CCNC(=O)Nc2ccccc2)cc1OCC` were 0.6% and “inactive”.
With `COc1cccc(-c2ccc3c(c2)N(Cc2ccccc2OC)C(=O)C(C)S3)c1` (stereo unspecified), the GFP+ MAC1+ double positive was determined as 0.8% and the compound was called inactive.
Turning to `CCOc1cc(-c2nc3cc(C)ccn3c2NCC2CCCO2)ccc1O` (stereo unspecified), the GFP+ MAC1+ double positive was determined as 0.6% and the call was inactive.
For the compound `Cc1ccccc1-c1csc(C(O)c2cccc(Cl)c2)n1` (stereo unspecified), the GFP+ MAC1+ double positive is 0.8% and the call was inactive.
Consider `Cc1c(-c2ccccc2)cn2c1-c1ccc(C)n1CC2`, for which the GFP+ MAC1+ double positive came to 1.4% and the normalized GFP-positive differentiation was 31.7% (active).
For the compound `COc1cccc(CNc2nc(NCc3cccs3)nc3ccsc23)c1`, the GFP+ MAC1+ double positive worked out at 1.5% and the call was inactive.
As to `N#CC1=C(N)Oc2c(sc3ccccc23)C1c1ccco1` (stereo unspecified), the GFP+ MAC1+ double positive turned out to be 2.5% and the normalized GFP-positive differentiation is 197% (active).
Consider `CC(C)c1nc(SCC(=O)Nc2cccc(C(=O)O)c2)c2c3c(sc2n1)CCCC3`, for which the GFP+ MAC1+ double positive came to 1.4% and the compound was called inactive.
Taken in the same sequence, the figures for `Cc1cc2nc(-c3ccco3)c(Cc3cccc(F)c3)n2c(C)c1Br` were 0.9% and “inactive”.
The corresponding values for `O=C(OC1CC2CC1[C@H]1CCCCN1C2=O)N1CCOCC1` (stereo partly specified) are 0.9% and “inactive”.
In the case of `CCN(CC)C(=O)C1CCCN(Cc2cccc(Cl)c2)C1` (stereo unspecified), the GFP+ MAC1+ double positive stood at 1% and the compound was called inactive.
Taken in the same sequence, the figures for `CCCCNC(=O)C[C@@H]1C[C@@]2(C(=O)OCC)CCC=C2N(Cc2cccc3ccccc23)C1=O` were 0.6% and “inactive”.
The corresponding values for `CCC(c1nnnn1-c1ccc2c(c1)OCCO2)N1CCN(c2ccc(C(F)(F)F)cn2)CC1` (stereo unspecified) are 0.4% and “inactive”.
Turning to `COc1ccccc1N1CCN(S(=O)(=O)CCNC(=O)c2ccc(OC(C)C)cc2)CC1`, the GFP+ MAC1+ double positive was 1% and the normalized GFP-positive differentiation is 44.1% (active).
Take `Nc1nc2c(ncn2[C@@H]2O[C@H](CNS(=O)(=O)N3CCc4ccccc4C3)[C@@H](O)[C@H]2O)c(=O)[nH]1`: the GFP+ MAC1+ double positive was found to be 0.7% and the result was inactive.
Taken in the same sequence, the figures for `O=C(NCc1ccccc1Cl)C(=O)NCC1CCCN1S(=O)(=O)c1cccs1` (stereo unspecified) were 0.7% and “inactive”.
For the compound `O=C1NC[C@H](CCCCN2CCN(CCc3ccccc3)C(=O)C2=O)N(CC2CCCCC2)C1=O`, the GFP+ MAC1+ double positive was 0.5% and the outcome was inactive.
As for `COc1ccc(N(CCC#N)S(=O)(=O)c2ccc(Cl)cc2)cc1`, the GFP+ MAC1+ double positive stood at 6.2% and the normalized GFP-positive differentiation is 17% (active).
Turning to `O=S1(=O)CCN2C(=N1)SC1=C2CCN(Cc2ccccc2)C1`, the GFP+ MAC1+ double positive worked out at 0.5% and the call was inactive.
In the case of `Cc1ccc(/C=C2\SC(=S)N(CCC(=O)Nc3ccc(O)cc3)C2=O)cc1`, the GFP+ MAC1+ double positive was 17.3% and the normalized GFP-positive differentiation was 264% (active).
As to `Cc1cc2oc3ccc(NCCC4CCCN4C)cc3c(=O)c2cc1C` (stereo unspecified), the GFP+ MAC1+ double positive turned out to be 6.6% and the normalized GFP-positive differentiation is 73.2% (active).
As to `CCOc1ccc(CCN2C(=S)N([C@@H](CC(C)C)CN3CCC[C@@H]3CN3C(=S)NC[C@@H]3Cc3ccc(O)cc3)C[C@@H]2CC(C)C)cc1`, the GFP+ MAC1+ double positive is 0.7% and the call was inactive.
The corresponding values for `S=C(NCCCc1cnc[nH]1)NCCCN(Cc1ccc(Cl)c(Cl)c1)c1ccc(Br)cn1` are 1.1% and “inactive”.
As to `CC1(C)OC(=O)C2=C(C[C@@H](C3CCCC3)O[C@@H]2c2ccc(Cl)cc2)O1`, the GFP+ MAC1+ double positive turned out to be 1.8% and the result was inactive.
For the compound `Cc1ccc(Cc2c(-c3ccco3)nc3ccc(Cl)cn23)cc1`, the GFP+ MAC1+ double positive was found to be 0.7% and the outcome was inactive.
Turning to `O=c1nc(NO)ccn1C1CCCO1` (stereo unspecified), the GFP+ MAC1+ double positive was determined as 1.8% and the call was inactive.
The corresponding values for `COc1ccc(C2OC(CCc3ccccc3)Cc3[nH]c(=S)[nH]c(=O)c32)cc1` (stereo unspecified) are 1.5% and “inactive”.
Taken in the same sequence, the figures for `COc1ccc(C(c2nnnn2C2CCCC2)N2CCN(C/C=C/c3ccccc3)CC2)cc1` (stereo unspecified) were 0.9% and “inactive”.
Taken in the same sequence, the figures for `COc1ccc2nc(-c3ccccn3)ccc2c1` were 0.3% and “inactive”.
For `CCCCOCCCNC(=O)C[C@@H]1C[C@@]2(C(=O)OC)CCCCC=C2N(CCC2=CCCCC2)C1=O`, the GFP+ MAC1+ double positive is 1.3% and the call was inactive.
For the compound `COc1cc(/C=C2/SC(=S)N(Cc3ccccc3)C2=O)cc(OC)c1O`, the GFP+ MAC1+ double positive worked out at 6.9% and the normalized GFP-positive differentiation is 111% (active).
As to `O=C(O)COc1nsnc1N1CCOCC1`, the GFP+ MAC1+ double positive amounted to 0% and the outcome was inactive.
